Shown are actives, neighbours in structure and some others; about 3% of the full set was active somewhere.
Mtb BioA inh – M. tuberculosis BioA enzyme inhibitors, primary screen, biochemical, plate reader, single point, HTS; purified M. tuberculosis BioA enzyme; 360,000 compounds, 0.096% hits; 7,8-diaminopelargonic acid synthase BioA (Mycobacterium tuberculosis); inhibition, % at 9.99 µM; in the data active = inhibition above about 40%
Mtb FBA inh – Mtb FBA enzyme inhibitors, primary screen, biochemical, fluorescence, strain H37Rv; purified M. tuberculosis FBA, fluorescence read-out; inhibition, % at 1 µM; 360,000 compounds, 2.3% hits; AID 588726, 2011;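 note: 0% = vehicle and 100% = reference inhibitor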
Target sequence (P9WQA3 whole entry, looked up): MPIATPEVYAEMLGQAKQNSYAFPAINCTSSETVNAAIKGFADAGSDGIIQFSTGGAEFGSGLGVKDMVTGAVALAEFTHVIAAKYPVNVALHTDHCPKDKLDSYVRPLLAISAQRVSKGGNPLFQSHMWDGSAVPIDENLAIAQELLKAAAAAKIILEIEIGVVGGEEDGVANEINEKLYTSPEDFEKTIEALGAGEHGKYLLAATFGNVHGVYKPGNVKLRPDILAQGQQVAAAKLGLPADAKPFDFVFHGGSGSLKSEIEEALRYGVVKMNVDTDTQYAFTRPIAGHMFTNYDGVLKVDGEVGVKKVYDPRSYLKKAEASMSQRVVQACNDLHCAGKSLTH
Vc quorum ag – inducers of Vibrio cholerae quorum light production without autoinducers, primary screen, BH1578 luxS cqsA deficient, single point; 350,000 compounds, 0.16% hits; activation, % at 18.7 µM; V. cholerae BH1578 lux reporter, luminescence, 6 h; in the data active = activation mostly above about 9.7%, no sharp cut-off
GDH-TPI counter-1 – GDH-TPI coupling enzyme inhibitors, primary screen, artefact control for M. tuberculosis FBA inhibitor project, biochemical, absorbance, full deck; GDH-TPI coupled enzyme counterscreen, NADH absorbance; inhibition, % at 4.8 µM; 360,000 compounds, 1.2% hits; in the data active = inhibition above about 30%;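 note: 0% = DMSO wells and 100% = wells lacking the enzyme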
Mtb FBA confirm – M. tuberculosis aldolase blockers, biochemical, fluorescence, strain H37Rv, confirmation; 5,600 compounds, 78% hits; purified M. tuberculosis FBA, fluorescence read-out; shares compounds with Mtb FBA inh; inhibition, % at 1 µM;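 note: 0% = vehicle wells and 100% = reference inhibitor wells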
GDH-TPI counter-2 – GDH-TPI coupling enzyme inhibitors, artefact control for M. tuberculosis FBA inhibitor project, biochemical, fluorescence, high throughput; shares compounds with Mtb FBA inh; GDH-TPI coupled enzyme counterscreen; inhibition, % at 1 µM; 5,600 compounds, 81% hits; in the data active = inhibition above about 10%
GDH-TPI dose – GDH-TPI coupling enzyme inhibitors, dose response, artefact control for M. tuberculosis FBA inhibitor project, biochemical, fluorescence, IC50; shares compounds with Mtb FBA inh; 170 compounds, 79% hits; GDH-TPI coupled enzyme assay, artifact counterscreen; IC50, µM; call rule not given here
* marks the source's active call; other numbers are inactive results; i = inactive; nt = no result shown; + = active, no number. Cut-off read from the data, not from the text of the source, unless noted: active = inhibition above about 27%; inactive = the rest.

SMILES | Mtb BioA inh | Mtb FBA inh | Vc quorum ag | GDH-TPI counter-1 | Mtb FBA confirm | GDH-TPI counter-2 | others
CCOC(=O)Nc1ccc2c(c1)nc1n2CCN(CCOC)C1 | -2 | 36* | i | 5 | 75* | 73*
Cc1c(-c2cc(C(=O)O)c3ccccc3n2)cnn1C | -1 | 97* | i | 5 | 136* | 113*
O=C(Nc1cccc(Cl)c1)N[C@@H]1CC[C@@H](CCNC(=O)C2CC2)O[C@@H]1CO | 2 | nt | nt | nt | nt | nt
CC[C@@H]1C(c2ccccc2)=NN(c2ccc(Br)cc2)[C@H]1C(=O)N1CCOC1=O | 0 | 18 | -3 | 13 | nt | nt
COc1ccc(C2Nc3ccccc3C(=O)N2Cc2ccccc2)cc1CN1CCOCC1 (centres undefined) | nt | 97* | 0 | 5 | 58* | 50*
O=C(NCCN1CCOCC1)c1ccc2c(c1)N(Cc1ccccc1)C(=O)CS2 | -4 | -7 | 0 | -8 | nt | nt
c1ccc2c(N3CCOCC3)nc(N3CCOCC3)nc2c1 | 1 | 110* | i | 14 | + | 163*
Cc1cc(C(O)c2ncc(-c3cccc4ccccc34)[nH]2)ccc1F (centres undefined) | -1 | 40* | -1 | 3 | 56* | 41*
Cc1nc2c(C(=O)N3CCOCC3)cnn2c(C)c1Cc1ccc(Cl)cc1 | nt | 38* | -1 | 20 | 200* | 171*
Cc1ccccc1S(=O)(=O)N[C@H]1CC[C@H](CCNS(=O)(=O)c2cccc(F)c2)O[C@H]1CO | 3 | nt | nt | nt | nt | nt
Cc1ccc(S(=O)(=O)Nc2cccc(-c3cn4ccsc4n3)c2)cc1 | 1 | -1 | -1 | 0 | nt | nt
O=C(NC1CCCN(Cc2ccc(Cl)cc2)C1)c1cnc2ccccn2c1=O (centres undefined) | 3 | 55* | 1 | 24 | 118* | 82*
CS(=O)(=O)Nc1ccc2c(c1)[C@@H]1C[C@@H](CC(=O)NCc3ccc(Oc4ccccc4)cc3)O[C@@H](CO)[C@@H]1O2 | 2 | nt | nt | nt | nt | nt
CCC(=O)c1ccccc1OCCCn1cncn1 | 1 | 27* | 10 | 7 | 112* | 84*
COCCCn1c(C(=O)N2CCOCC2)cc2c(=O)n3cccc(C)c3nc21 | 0 | 72* | 0 | 18 | 55* | 43*
O=[N+]([O-])c1cc(/C=N/O)ccc1N1CCCC1 | nt | -6 | i | 15 | nt | nt
C/C(=N\Nc1ccccc1)c1cc2ccccc2oc1=O | nt | 65* | 0 | 11 | 6 | -8
CNC[C@H]1Oc2ccc(N(C)C)cc2C(=O)N([C@@H](C)CO)C[C@@H]1C | -4 | nt | nt | nt | nt | nt
CC(O)c1cc2c(cc1NC(=O)c1cnn3c1NC(c1ccco1)CC3C(F)(F)F)OCO2 (centres undefined) | -2 | 48* | i | 7 | 57* | 55*
Cc1cc(OCC(=O)N2CCC(C(=O)O)CC2)c2c(C)c(C)c(=O)oc2c1 | -2 | 87* | 0 | 9 | -5 | -6
Cc1ccc2cc(C#N)c(NCCCNC(=O)C3CCCO3)nc2c1 (centres undefined) | -1 | 51* | -1 | -2 | 92* | 86*
CC(C)NC(=O)NCC[C@@H]1CC[C@@H](NC(=O)CN(C)C)[C@@H](CO)O1 | -7 | nt | nt | nt | nt | nt
CCOc1ccc(NC(=O)CN(C)C(=O)c2cc(-c3ccco3)nc3ccccc23)cc1OCC | 0 | 62* | 0 | 15 | + | +
CC(OC(=O)c1ccccc1NCCO)C(=O)Nc1ccc(S(=O)(=O)N2CCOCC2)cc1 (centres undefined) | -1 | 57* | 1 | 1 | 58* | 54*
CCC(C)NC(=O)c1cnn2c1NC(c1ccc3c(c1)OCO3)CC2C(F)(F)F (centres undefined) | 3 | -2 | 0 | -16 | nt | nt
SMILES | Mtb BioA inh | Mtb FBA inh | Vc quorum ag | GDH-TPI counter-1 | Mtb FBA confirm | GDH-TPI counter-2 | others
Cc1ccc2nc(-c3ccc(NC(=S)NCC(C)(C)CN(C)C)cc3)sc2c1 | nt | 77* | 0 | 2 | 69* | 53*
C[C@@H]1CCCCO[C@@H](CN(C)Cc2ccc3c(c2)OCO3)[C@H](C)CN([C@@H](C)CO)C(=O)c2cc(NC(=O)Nc3cccc4ccccc34)ccc2O1 | 2 | nt | nt | nt | nt | nt
CC(C)(C)NCc1cccn1-c1sc2c(c1C#N)CCCC2 | 0 | 76* | 0 | 12 | 66* | 52*
O=C(CCCCCN1C(=O)c2cccc3cccc(c23)C1=O)NCCCO | 1 | 33* | 0 | 18 | 97* | 73*
CNC[C@H]1Oc2ccc(N)cc2C(=O)N([C@@H](C)CO)C[C@@H]1C | -4 | nt | nt | nt | nt | nt
CN(C)CCCNC(=O)c1cccc(-c2cnc3cccnn23)c1 | 0 | 102* | i | 5 | + | +
O=C(C[C@@H]1CC[C@@H]2[C@H](COC[C@H](O)CN2Cc2nccs2)O1)NCc1ccc(F)cc1 | -1 | nt | nt | nt | nt | nt
Cc1ccc(-n2c(-c3cccs3)nc3ccccc3c2=O)cc1 | 0 | 1 | 0 | 22 | nt | nt
NC(=O)c1ccsc1NC(=O)COC(=O)c1ccccc1NCc1ccco1 | -1 | 59* | -8 | -2 | 50* | 32*
COc1cccc(C(=O)Nc2ccc3c(c2)OC[C@@H](C)N(C)C[C@H](C)[C@@H](OC)CN(C)C3=O)c1 | 1 | nt | nt | nt | nt | nt
COc1cc2c(cc1OC)CC[N+](C)=C2 | 1 | 95* | 0 | 15 | 111* | 76*
Cc1c(-c2ccnc3cc(C(=O)O)nn23)cnn1C | nt | 79* | i | 12 | 22 | 17*
CN(C)CCCNC(=O)[C@@H]1[C@@H](CO)[C@@H]2Cn3c(ccc(-c4ccc(F)cc4)c3=O)[C@@H]2N1C | -2 | nt | nt | nt | nt | nt
Cc1nnc(C)n1N1C(=O)c2cccc3cccc(c23)C1=O | 1 | 62* | i | 24 | 17 | 10*
C[C@H](CO)N1C[C@H](C)[C@H](CN(C)C(=O)Cc2ccccn2)Oc2ncc(C#CC3CCCCC3)cc2C1=O | 3 | nt | nt | nt | nt | nt
CN(C)c1ccc(NC(=O)Nc2ccc3c(c2)c(=O)n(C)n3-c2ccccc2)cc1 | -1 | 1 | 0 | -1 | nt | nt
COc1ccccc1CNC(=O)c1ccc(NS(=O)(=O)c2cccs2)cc1 | 2 | -3 | -1 | -12 | nt | nt
Cc1ccc(-c2cc(-c3ccccc3)c3c(N)c(S(C)(=O)=O)sc3n2)cc1 | 0 | 15 | 0 | 14 | nt | nt
COc1ccc(NC(=O)N(C)C[C@@H]2OCCCC[C@@H](C)Oc3ccc(NS(=O)(=O)c4c(C)noc4C)cc3C(=O)N([C@@H](C)CO)C[C@H]2C)cc1 | 1 | nt | nt | nt | nt | nt
COc1ccc(/C=C2\CCn3c2nc2cc(C(=O)O)ccc2c3=O)cc1OC | -2 | 4 | i | 14 | nt | nt

Screening results deposited in PubChem by several laboratories.
